# In the library only some 3.5% were active in any assay of this set; here they are far more common.
# Anthrax LF prot: Bacillus anthracis LF protease inhibitors, primary screen, biochemical, multiplex microsphere, MLPCN library | multiplex microsphere protease cleavage assay | AID 588501, 2011 | hit rate 0.12% among 360,000 | Lethal factor (Bacillus anthracis), P15917 | inhibition, % at 10 µM; also: plate controls were buffer without enzyme for full effect and enzyme alone for no effect
# Target sequence (P15917 whole entry, looked up): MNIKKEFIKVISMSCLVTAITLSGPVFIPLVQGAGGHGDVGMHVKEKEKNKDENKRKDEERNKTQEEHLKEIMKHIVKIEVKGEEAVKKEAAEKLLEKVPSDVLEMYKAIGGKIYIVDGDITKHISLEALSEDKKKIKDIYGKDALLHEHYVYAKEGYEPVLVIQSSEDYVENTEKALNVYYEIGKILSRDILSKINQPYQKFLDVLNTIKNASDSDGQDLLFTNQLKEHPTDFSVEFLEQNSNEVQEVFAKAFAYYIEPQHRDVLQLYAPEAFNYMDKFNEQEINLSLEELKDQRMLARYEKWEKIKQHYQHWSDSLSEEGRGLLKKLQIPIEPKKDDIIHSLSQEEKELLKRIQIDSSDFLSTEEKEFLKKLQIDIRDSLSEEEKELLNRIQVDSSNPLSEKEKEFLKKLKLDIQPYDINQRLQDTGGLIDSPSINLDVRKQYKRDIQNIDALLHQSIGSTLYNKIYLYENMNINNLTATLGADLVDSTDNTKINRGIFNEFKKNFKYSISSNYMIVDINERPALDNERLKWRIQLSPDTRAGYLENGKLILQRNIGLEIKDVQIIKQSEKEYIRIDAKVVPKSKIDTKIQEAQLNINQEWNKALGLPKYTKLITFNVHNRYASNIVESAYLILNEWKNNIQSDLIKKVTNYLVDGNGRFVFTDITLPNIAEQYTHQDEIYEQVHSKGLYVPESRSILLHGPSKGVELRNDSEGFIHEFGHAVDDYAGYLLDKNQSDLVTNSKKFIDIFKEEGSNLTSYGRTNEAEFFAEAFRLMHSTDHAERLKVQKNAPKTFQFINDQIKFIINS
# BoNT A protease: BoNT/A light chain protease inhibitors, primary screen, biochemical, flow cytometry, MLPCN library; multiplex microsphere protease substrate cleavage; inhibition, % at 10 µM; hit rate 0.17% among 360,000; Botulinum neurotoxin type A light chain protease (Clostridium botulinum A str. ATCC 3502); also: plate controls were buffer without enzyme for full effect and enzyme alone for no effect
# BoNT-F LC inh: BoNT/F light chain protease inhibitors, primary screen, biochemical, flow cytometry, MLPCN library. Multiplex microsphere protease cleavage assay. Botulinum neurotoxin type F light chain protease (Clostridium botulinum). hit rate 0.22% among 360,000. inhibition, % at 10 µM. AID 588497, 2011; in the data active = inhibition above about 35%, passing the limit was not always enough; inconclusive = no clear call, values can overlap the other calls; also: plate controls were buffer without enzyme for full effect and enzyme alone for no effect
# Bead autofluor: compound fluorescence in toxin protease inhibitor counterscreen; AID 624483; fluorescence intensity (test concentration not listed); compound autofluorescence counterscreen, microsphere flow cytometry; stronger effect = higher value; hit rate 3.1% among 360,000; in the data active = fluorescence intensity above about 16000; inconclusive = no clear call, values can overlap the other calls
# * = called active by the depositor; ? = inconclusive. Rule as the data show it, unless noted: active = inhibition above about 30%; inconclusive = no clear call, values can overlap the other calls; inactive = below that.
SMILES,Anthrax LF prot,BoNT A protease,BoNT-F LC inh,Bead autofluor
COc1ccc(-n2c(SCC(=O)N3CCCCC3)nc(O)cc2=O)cc1,2,-3,-3,21636*
Fc1ccc(OCc2nc(-c3ccncc3)n[nH]2)cc1,3,0,-1,4027
C=CCSc1ncc(C#N)c(N)n1,-2,-2,-3,20496*
COCCOC(=O)C1=C(C)N=C2SCCC(=O)N2C1c1cccs1 (stereo not given),-2,0,0,3268
CC(=O)c1cccc(NC(=O)C(C)OC(=O)c2cccc(-n3cnnn3)c2)c1 (stereo not given),-2,1,8,5908
CCOC(=O)c1nnn(-c2nonc2N)c1CNc1ccccc1,0,0,6,5639
O=C1COc2ccc(C(=O)CSc3nnc(Cc4cccs4)n3-c3ccc(Cl)cc3)cc2N1,2,7,11,17966*
C=CCN1CC(c2nc3ccccc3n2Cc2cccc3ccccc23)CC1=O (stereo not given),-1,-1,-3,19853*
CN(C(=O)COC(=O)C1COc2ccccc2O1)c1c(N)n(Cc2ccccc2)c(=O)[nH]c1=O (stereo not given),-5,0,4,5720
COc1cc(C(=O)Nc2cc(S(C)(=O)=O)ccc2Cl)ccc1OCC(=O)N1CCOCC1,-5,0,-5,3172
CSCCNC(=O)C1(C)CCN1C(=O)C/C=C/c1ccccc1 (stereo not given),-9,0,0,2801
C=CCN1CC(C(=O)N2CCC(Cc3ccc(Cl)cc3)(C(=O)OCC)CC2)CC1=O (stereo not given),3,0,-6,4624
CCn1c(=O)c2cc(C(=O)N(C)CC(OC)OC)sc2c2ccccc21,38*,-3,3,2981
CCN(CC)Cc1cc(C(C)=O)ccc1OCC(C)C,-3,0,0,16228*
Cc1cccc(NC(=O)/C=C/c2cccs2)n1,-1,-2,-3,21452*
Cn1c(=O)c2c(nc(OCc3ccc4c(c3)OCO4)n2Cc2ccccc2Cl)n(C)c1=O,2,1,1,4204
CN(C)CCP(=O)(c1ccccc1)c1ccccc1,-5,-7,-13,4913
Cc1ccc(N2CCCn3c2cc(C)c(C#N)c3=O)cc1Cl,-6,2,6,15477
Cn1c(Sc2ccc([N+](=O)[O-])cc2C(F)(F)F)nnc1-c1ccccc1,0,0,9,3769
Cc1cc(C)nc(SCCCn2c(=O)[nH]c3ccccc32)n1,-4,-1,-7,16659*
Cc1ccccc1Cn1c(Cc2ccccc2)nc2ccccc21,0,?,-6,24142*
CCOC(=O)NC1(C(F)(F)F)C(=O)N(Cc2ccccn2)C2=C1C(=O)CC(C)(C)C2 (stereo not given),-1,-1,-5,16536*
c1ccc(-c2oc3ncnc(NCCCN4CCOCC4)c3c2-c2ccccc2)cc1,-4,-3,-6,26085*
COc1ccc(NC(=O)c2[nH]c(C)c(C(C)=O)c2C)cc1,-3,-2,-4,4240
Clc1ccccc1CSc1cc2c(nn1)-c1ccccc1CC2,-1,-1,-7,2802
SMILES,Anthrax LF prot,BoNT A protease,BoNT-F LC inh,Bead autofluor
O=C(Nc1ccc(Cl)cc1C(=O)NCC1CCCO1)c1ccco1 (stereo not given),1,-2,-3,23431*
COc1ccc(-n2c(C(C)n3nc(C)c([N+](=O)[O-])c3C)n[nH]c2=S)cc1 (stereo not given),-13,0,12,9879
COc1ccccc1N1CCN(Cc2ccc(OC)c(OC)c2OC)CC1,-10,0,-2,?
Cc1ccc(C(=O)N2CCCCC2)cc1S(=O)(=O)N1CCCCCC1,1,0,1,5688
Cc1ccc(CSc2nnc(C(F)(F)F)n2Cc2ccc(F)cc2)cc1,1,1,7,9775
Cn1c(CCNC(=O)c2ccco2)nc2cc(NS(=O)(=O)c3ccc(Cl)cc3)ccc21,-2,-6,-6,21550*
CCOc1ccccc1C1CC(=O)Nc2cc3c(cc21)OCCO3 (stereo not given),-2,-3,-4,16905*
COc1cccc(C(=O)NC2=NCCS2)c1OC,-7,?,-1,19499*
CCc1cc(C(=O)OC)c(NC(=O)CC2SC(N)=NC2=O)s1 (stereo not given),0,0,4,1932
COc1cc(S(=O)(=O)Nc2c(C)cc(C)cc2C)ccc1Cl,-12,5,4,17705*
O=C1COc2ccc(C(=O)CSc3nnnn3-c3ccccc3)cc2N1,-3,0,-19,3143
O=C(CSc1nc2c(c(=O)[nH]1)CCCC2)Nc1ccc(Cl)cc1F,-3,0,0,20550*
O=S(=O)(CC(CN1CCCC1)N1CCCC1)c1ccc2ccccc2c1 (stereo not given),-4,3,7,26003*
Cc1cc(NC(=O)c2cccnc2)ccc1NC(=O)c1ccco1,-2,0,0,22536*
Cc1cc(N2CCN(C)CC2)nc2ccc(NC(=O)CCC(=O)NCCC3=CCCCC3)cc12,-1,-2,-6,21266*
Cn1c(SCC(=O)Nc2cccnc2Cl)nc2ccccc21,-2,0,4,2852
O=C(COc1ccccc1F)NC1CCN(Cc2ccccc2)CC1,-3,-2,-4,20185*
CNS(=O)(=O)c1ccc(CNC[C@H]2O[C@@H](n3ccc(N)nc3=O)[C@H](O)[C@@H]2O)cc1,-2,0,-6,3928
CCCCNc1c(N)n(CC(C)C)c(=O)[nH]c1=O,0,-1,-3,4297
COc1cc(C(=O)OC(C)CN2C(C)CCCC2C)cc(OC)c1OC (stereo not given),-14,0,-28,3895
FC(F)(F)c1cc(Oc2ccccc2Cl)nc(-c2ccccn2)n1,-1,2,0,21573*
CCc1cc(C(=O)OC)c(N2C(=O)C3C4C=CC(C4)C3C2=O)s1 (stereo not given),-1,0,-3,23671*
COc1ccc(CC(=O)N(C)CC(=O)Nc2ccc(F)cc2)cc1S(=O)(=O)N1CCOCC1,-1,-1,-10,3527
COc1ccccc1NC(=O)CSc1nnc(C)s1,-1,-1,6,5327
COc1ccc(C(=O)CCC(=O)NC2=NCCS2)cc1,0,-1,-9,8273
SMILES,Anthrax LF prot,BoNT A protease,BoNT-F LC inh,Bead autofluor
CN1CCN(CCNC(=O)Nc2ccc(Cl)cc2)CC1,-7,1,?,3685
CN1C(=O)C(O)(CC(=O)c2cccnc2)c2ccccc21 (stereo not given),-3,-3,-5,23918*
COc1ccc(NC(=O)C2CCN(S(=O)(=O)c3ccc(C)cc3)CC2)cc1OC,0,-4,-7,25551*
COc1ccc(CCNC(=O)c2nn(C)c3c2CS(=O)(=O)c2ccccc2-3)c(OC)c1,0,2,2,5595
CSc1ccccc1NC(=O)c1ccco1,0,0,0,22329*
O=C(NCCN1CCOCC1)c1cc(-c2ccco2)on1,-6,-4,-7,17211*
